Measurements reported in PubChem BioAssay (NCATS).
Values joined by “and” are separate entries in the source; they are usually repeats but may differ in a detail not shown here. Identical values can stand only once. Inconclusive results are not listed. Active and inactive are the calls of the source. Unless noted, calls come from the whole dose curve; as a rule, active = well fitted curve in the direction sought with a large enough effect; inconclusive = small, poorly fitted or top-dose-only effect, or another doubt; inactive = no such curve, though single readings can be large; an effect the other way counts as inactive or inconclusive.

Legend:
[1] = Primary qHTS for inhibitors of nuclear receptor binding SET domain protein 2 (NSD2) in an RCH-ACV wild type WT cells (2C) (AID 1645877); conditions: RCH-ACV NSD2 WT (2C) viability, CellTiter-Glo, 72 h; series mostly up to 44.9 µM; note: nearly all actives have a fitted effect of over 70% in size; note: potency is the fitted concentration of half-maximal effect
[2] = Primary qHTS for inhibitors of nuclear receptor binding SET domain protein 2 (NSD2) in an isogenic RCH-ACV NSD2 p.E1099K mutant (9B) (AID 1645876); conditions: RCH-ACV (leukaemia line) NSD2 E1099K (9B) viability, CellTiter-Glo, 72 h; series mostly up to 44.9 µM; note: nearly all actives have a fitted effect of over 70% in size; note: potency is the fitted concentration of half-maximal effect
[3] = target: Catechol O-methyltransferase (Homo sapiens) (UniProt P21964); experiment: Confirmatory Screen for Target Class Profiling of Small Molecule Inhibitors of Methyltransferases (AID 1745852; calls by dose curve; note: potency is the fitted concentration of half-maximal effect; for activity change, negative = inhibition: % is set by controls: 0 for no effect and ±100 for the full control effect); conditions: MTase-Glo luminescence, SAH detection, recombinant enzyme; measured here: COMT max response; stronger effect = lower value
Sequence of Catechol O-methyltransferase (Homo sapiens) (P21964 whole entry, looked up): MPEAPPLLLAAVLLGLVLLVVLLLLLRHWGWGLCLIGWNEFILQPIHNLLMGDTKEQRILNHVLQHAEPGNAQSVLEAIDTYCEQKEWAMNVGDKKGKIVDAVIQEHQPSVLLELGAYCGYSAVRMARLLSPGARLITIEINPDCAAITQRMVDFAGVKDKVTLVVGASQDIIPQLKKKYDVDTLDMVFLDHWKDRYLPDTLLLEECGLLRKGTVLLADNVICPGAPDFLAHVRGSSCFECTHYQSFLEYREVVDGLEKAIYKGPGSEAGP

[4] = target: Guanidinoacetate N-methyltransferase (Homo sapiens) (UniProt Q14353); experiment: as above; conditions: MTase-Glo luminescence, SAH detection, recombinant enzyme; activity change, negative = inhibition: at 57.3 µM (top of the series) unless noted; series mostly up to 57.3 µM
[5] = target: Nicotinamide N-methyltransferase (Homo sapiens) (UniProt P40261); experiment: as above; conditions: MTase-Glo luminescence, SAH detection, recombinant enzyme; measured here: NNMT max response; stronger effect = lower value
Sequence of Nicotinamide N-methyltransferase (Homo sapiens) (P40261 whole entry, looked up): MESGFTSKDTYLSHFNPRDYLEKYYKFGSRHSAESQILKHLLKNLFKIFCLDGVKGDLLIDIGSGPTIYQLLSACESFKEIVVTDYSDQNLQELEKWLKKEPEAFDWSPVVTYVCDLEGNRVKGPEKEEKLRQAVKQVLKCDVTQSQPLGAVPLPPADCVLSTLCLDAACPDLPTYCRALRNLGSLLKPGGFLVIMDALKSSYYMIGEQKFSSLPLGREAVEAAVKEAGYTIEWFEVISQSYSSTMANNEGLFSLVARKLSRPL

[6] = target: Phenylethanolamine N-methyltransferase (Homo sapiens) (UniProt P11086); experiment: as above; conditions: MTase-Glo luminescence, SAH detection, recombinant enzyme; measured here: PNMT max response; stronger effect = lower value
Sequence of Phenylethanolamine N-methyltransferase (Homo sapiens) (P11086 whole entry, looked up): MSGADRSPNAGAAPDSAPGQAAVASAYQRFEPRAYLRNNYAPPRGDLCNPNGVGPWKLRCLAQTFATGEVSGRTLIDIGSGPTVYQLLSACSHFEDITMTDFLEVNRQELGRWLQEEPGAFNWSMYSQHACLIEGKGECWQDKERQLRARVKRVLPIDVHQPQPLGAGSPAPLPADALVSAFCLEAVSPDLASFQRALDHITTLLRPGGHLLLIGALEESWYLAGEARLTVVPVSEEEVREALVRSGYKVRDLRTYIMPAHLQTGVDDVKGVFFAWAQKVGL

[7] = Viability counterscreen for antagonist of constitutive androstane receptor (CAR) against the NCATS DSHEA and TCM libraries (AID 1794837); conditions: CAR reporter cell line viability counterscreen, qHTS; series mostly up to 40 µM;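 note: compound exposure lasted 24 h before viability reading; 0% is about no effect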
How it was run: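 Viability was measured by CellTiter-Fluor fluorescence (405/540 nm, 1 hr) in HepG2-CYP2B6-hCAR cells. Cells were co-treated 24 hr with 48 uM CITCO (final), antagonist mode, and test substances.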

[8] = Viability counterscreen for agonist of constitutive androstane receptor (CAR) against the NCATS DSHEA and TCM libraries (AID 1794838); conditions: HepG2 cell viability counterscreen, CAR agonist assay, co-treated with 0.75 µM CAR antagonist; series mostly up to 40 µM;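 note: HepG2 cells with CYP2B6 reporter and hCAR plus 0.75 µM PK11195 antagonist; cells exposed to compound for 24 h; 0% is about no effect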
How it was run: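 Cell viability, from CellTiter-Fluor fluorescence (405/540 nm), was scored after a 24 h, 37C exposure of HepG2 cells carrying CYP2B6 reporter and hCAR to test substances in presence of 0.75 uM PK11195.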

[9] = NCATS anti-infectives library activity on the primary C. elegans qHTS viability assay (AID 1745855; calls by dose curve; note: potency is the fitted concentration of half-maximal effect); conditions: C. elegans worm area imaging, day 7; series mostly up to 41.8 µM
How it was run: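 Titration-based screen in worms: eggs hatched overnight in M9, L1 larvae fed TOP10 capsules in S medium with compound, incubated 21 °C for 7 days; fluorescent objects gated by size and intensity at days 0, 3 and 7.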

C[C@@H]1O[C@@H](O[C@H]2[C@H](OC(=O)[C@]34CCC(C)(C)C[C@H]3C3=CCC5[C@@]6(C)C[C@H](O)[C@H](O[C@@H]7O[C@H](C(=O)O)[C@@H](O)[C@H](O)[C@H]7O)[C@@](C)(CO)C6[C@H](O)C[C@@]5(C)[C@]3(C)C[C@H]4O)O[C@@H](CO)[C@@H]2O)[C@H](O)[C@H](O)[C@H]1O[C@@H]1OC[C@@H](O)[C@H](O[C@H]2OC[C@](O)(CO)[C@H]2O)[C@H]1O (some centres not stated)
Potency [1]: 0.122 µM (active)

CC[C@H](C)/C=C(C)/C=C/C1=CC2=C(Cl)C(=O)[C@](C)(O)[C@H](OC(C)=O)[C@H]2CO1
Potency [1]: 10.1 µM (active)

C=C1C(=O)OC2/C=C(\CO)CC/C=C(\C=O)C(OC)C(OC(=O)C(C)CC)C12 (configuration not stated)
Potency [2]: 7.96 µM (active) | activity [3]: -88.5% | activity change, negative = inhibition [4]: 0% [at 29.8 µM] | activity [5]: 4.11% | activity [6]: 1.39%

CC1OC2OC(=O)C3(C)CC4C5(CO5)C5=CC(=O)OC(C)(C)C5=CC(=O)C4(C)C(C1=O)C23 (configuration not stated)
Potency [1]: 8.93 µM (active)

C[C@H](Oc1cc(-c2cnn(C3CCNCC3)c2)cnc1N)c1c(Cl)ccc(F)c1Cl
Potency [2]: 11.5 µM (active) | Potency [1]: 12.9 µM (active) | activity [3]: -64.7% | Potency [4]: 27.1 µM (active) | activity [5]: -75.2% | activity [6]: -61.8%

CC(=O)C1=C(O)C=C2Oc3c(C(C)=O)c(O)c(C)c(O)c3[C@]2(C)C1=O
Potency [2]: inactive | Potency [1]: inactive | outcome [7]: inactive | outcome [8]: inactive

NC(=O)c1ccccc1Nc1ccnc(Nc2cccc(O)c2)n1
Potency [2]: 0.742 µM (active) | Potency [1]: 0.833 µM (active) | activity [3]: -4.04% | activity change, negative = inhibition [4]: 1.25% | activity [5]: -41.1% | activity [6]: -7.27%

Cc1sc2c(c1C)C(c1ccc(Cl)cc1)=N[C@H](CC(=O)NCCCCNC(=O)COc1cccc3c1C(=O)N([C@H]1CCC(=O)NC1=O)C3=O)c1nnc(C)n1-2
Potency [2]: 0.23 µM (active) | Potency [1]: 0.129 µM (active) | activity [3]: -0.126% | activity change, negative = inhibition [4]: 0% | activity [5]: -57.3% | activity [6]: 3.3%

O=C(O)c1ccc(N2C(=O)/C(=C/c3ccc(-c4ccc([N+](=O)[O-])cc4)o3)C=C2c2ccccc2)cc1
Potency [1]: inactive

CCNC(=O)C#Cc1ccc2c(C(=Nc3ccc(CN(C)C)cc3)c3ccccc3)c(O)[nH]c2c1
Potency [2]: 0.512 µM (active) | Potency [1]: 0.0102 µM (active) | activity [3]: -20.9% | activity change, negative = inhibition [4]: -11.9% [at 29.8 µM] | activity [5]: -31% | activity [6]: -19.5%

O=C1Cc2c([nH]c3ccc(Br)cc23)-c2ncccc2N1
Potency [2]: 2.9 µM (active) | Potency [1]: 2.58 µM (active) | activity [3]: -8.4% | activity change, negative = inhibition [4]: -5.35% | activity [5]: -15.4% | activity [6]: -7.69%

CCC(C)(OC(C)=O)C(=O)O[C@H]1[C@H](OC(C)=O)[C@]2(CO)[C@H](O)[C@H](O)[C@]3(C)C(=CCC4[C@@]5(C)CC[C@H](O[C@@H]6O[C@H](C(=O)O)[C@@H](O)[C@H](O[C@@H]7OC[C@H](O)[C@H](O[C@@H]8OC[C@H](O)[C@H](O)[C@H]8O)[C@H]7O)[C@H]6O[C@@H]6O[C@H](CO)[C@@H](O)[C@H](O)[C@H]6O)C(C)(C)C5CC[C@]43C)[C@@H]2CC1(C)C (some centres not stated)
Potency [1]: 2.44 µM (active)

CC(O)C(C)n1ncn(-c2ccc(N3CCN(c4ccc(OCC5COC(Cn6cncn6)(c6ccc(Cl)cc6Cl)O5)cc4)CC3)cc2)c1=O (configuration not stated)
Potency [1]: inactive

CO[C@H]1C[C@@H]2CC[C@@H](C)[C@@](O)(O2)C(=O)C(=O)N2CCCC[C@H]2C(=O)O[C@H]([C@@H](C)C[C@@H]2CC[C@@H](O)[C@H](OC)C2)CC(=O)[C@H](C)/C=C(\C)[C@@H](O)[C@@H](OC)C(=O)[C@H](C)C[C@H](C)/C=C/C=C/C=C/1C
Potency [1]: 25.8 µM (active)

NS(=O)(=O)c1ccc(NC(=O)Nc2ccc(F)cc2)cc1
Potency [2]: inactive | Potency [1]: inactive | Potency [9]: 12.9 µM (active)

C=C1[C@H]2CC[C@H](C(=O)O)[C@@]23CC[C@H](C3)C1(C)C
Potency [2]: inactive | Potency [1]: inactive | outcome [7]: inactive | outcome [8]: inactive

COc1cc(OC)c(NC(=O)c2ccc(Cc3cc4c(cc3C)C(C)(C)CCC4(C)C)o2)c(OC)c1
Potency [1]: 23 µM (active)

C=C1C(=O)O[C@@H]2C3=C(C)CCC[C@]3(C)CC[C@@]12O
Potency [2]: 2.3 µM (active) | Potency [1]: 1.29 µM (active) | activity [3]: -87.7% | activity change, negative = inhibition [4]: -4.1% | activity [5]: -7.46% | activity [6]: -3.37%

C[C@H]1CC[C@@]2(OC1)O[C@H]1CC3[C@@H]4CC[C@@H]5C[C@@H](O[C@@H]6O[C@H](CO)[C@@H](O[C@@H]7O[C@H](CO[C@@H]8OC[C@@H](O)[C@H](O)[C@H]8O)[C@@H](O[C@@H]8O[C@H](CO)[C@H](O)[C@H](O)[C@H]8O)[C@H](O)[C@H]7O)[C@H](O)[C@H]6O)CC[C@]5(C)C4CC[C@]3(C)[C@H]1[C@@H]2C (some centres not stated)
Potency [1]: 3.46 µM (active)

CC(=O)O[C@H]1CC[C@]2(C)[C@H]3CC[C@]4(C)Oc5oc(C)cc(=O)c5C[C@H]4[C@]3(C)CC[C@H]2C1(C)C
Potency [1]: 7.09 µM (active)

C=C1/C(=C/C=C2\CCC[C@]3(C)[C@@H]([C@@H](C)OCCC(O)(CC)CC)CC[C@@H]23)C[C@@H](O)C[C@@H]1O
Potency [1]: 20.5 µM (active)

CO[C@H]1O[C@@H]2O[C@@]3(C)CCC4[C@H](C)CCC([C@H]1C)[C@]42OO3 (some centres not stated)
Potency [1]: 6.49 µM (active)

C=C1C(=O)OC2C1CCC1(C)C(O)CC=C(C)C21 (configuration not stated)
Potency [2]: 18.3 µM (active) | Potency [1]: 16.3 µM (active) | activity [3]: -60.3% | activity change, negative = inhibition [4]: -6.03% | activity [5]: -3.54% | activity [6]: -2.19%

CC(C)(CO)c1cc2cc(NC(=O)C3(c4ccc5c(c4)OC(F)(F)O5)CC3)c(F)cc2n1CC(O)CO (configuration not stated)
Potency [1]: inactive

Cc1c[nH]c2ncnc(N3CCC(CN)(C(=O)Nc4cccc(OC(=O)N(C)C)c4)CC3)c12
Potency [2]: 9.34 µM (active) and 7.42 µM (active) | Potency [1]: 10.5 µM (active) and 11.8 µM (active) | activity [3]: -12.7% | activity change, negative = inhibition [4]: -4.87% [at 114 µM] | activity [5]: -59.8% | activity [6]: -19.2%

CC1(C)CC[C@]2(C(=O)O)CC[C@]3(C)C(=CCC4[C@@]5(C)C[C@@H](O)[C@H](O)C(CO)(CO)C5CC[C@]43C)C2[C@@H]1O (some centres not stated)
Potency [2]: 8.93 µM (active) | activity [3]: -63.1% | activity change, negative = inhibition [4]: 0% [at 29.8 µM] | activity [5]: 0% | activity [6]: 6.04%
